89 compounds from PubChem BioAssay AID2280 (The Scripps Research Institute Molecular Screening Center, 2010) can be followed below.

The campaign covered roughly 320,000 compounds. About 1,400 (0.44%) were called active. Many of the other results were omitted from the sample, so actives are more common in it than they were. Values without a mark were called inactive.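 How the source made its calls: active means percent inhibition above a per-plate cutoff, the plate mean of test compounds plus 3 SD (cut at about 30% in these data); inactive means the rest.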

In this test the target is Female germline-specific tumor suppressor gld-1 (Caenorhabditis elegans) (UniProt Q17339). The experiment in a line: small molecules blocking C. elegans GLD-1 RNA recognition – biochemical, fluorescence polarization, primary screen (AID 2280).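 Further: 0% = DMSO wells with GLD-1 and probe and 100% = wells lacking GLD-1.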 The conditions noted are these: purified GLD-1 + fluorescein TGE RNA, at 5.96 µM, hits give high values.
Female germline-specific tumor suppressor gld-1 (Caenorhabditis elegans), sequence (Q17339 whole entry, looked up): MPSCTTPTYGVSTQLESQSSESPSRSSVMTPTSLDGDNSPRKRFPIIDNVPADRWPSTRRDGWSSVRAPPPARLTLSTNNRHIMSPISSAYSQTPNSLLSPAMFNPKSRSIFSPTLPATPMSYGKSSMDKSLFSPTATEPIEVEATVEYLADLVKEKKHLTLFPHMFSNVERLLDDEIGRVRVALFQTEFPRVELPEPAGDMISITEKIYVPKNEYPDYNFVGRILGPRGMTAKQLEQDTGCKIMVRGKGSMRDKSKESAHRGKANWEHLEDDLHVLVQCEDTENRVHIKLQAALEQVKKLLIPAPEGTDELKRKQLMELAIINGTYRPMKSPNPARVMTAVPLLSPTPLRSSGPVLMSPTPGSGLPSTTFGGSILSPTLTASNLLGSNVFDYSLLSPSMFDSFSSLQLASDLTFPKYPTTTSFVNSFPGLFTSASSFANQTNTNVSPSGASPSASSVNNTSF
Consider `COc1ccc(Cc2nnc(N/N=C/c3ccccc3O)[nH]c2=O)cc1OC`, for which the inhibition (as a rule, the drop in the measured response relative to a control, in per cent) is 2.1%.
The value for `O=C1c2ccccc2-c2ncnc3c(N4CCOCC4)cc(N4CCOCC4)c1c23` was 47.9% (active); that for `CCC(C)[C@H](NC(=O)N1CCn2c1nc1ccccc12)C(=O)NCc1ccc(OC)cc1` (some centres undefined) was 12.5%.
`O=C(COC(=O)c1cc[n+]([O-])cc1)Nc1ccc(Cl)c(C(F)(F)F)c1`: the inhibition is 8.04%.
On to `CCOC(=O)N1CCN(c2cc(C)c([N+](=O)[O-])cc2F)CC1`, for which the inhibition was -3.69%.
Regarding `O=C1NCCn2nc3ccccc3c21`, the inhibition is -0.55%.
For the compound `C=CC[n+]1c(-c2ccc(C)cc2)csc1NNC(=O)Nc1ccccc1`, the inhibition was -11.8%.
As to `Cc1cccc(N=Nc2c(O)[nH]c3ccc(F)cc23)c1`, the inhibition is 67.5% (active).
For the compound `O=C(c1cc(COc2ccc(F)cc2F)on1)N1CCOCC1`, the inhibition is -0.95%.
Consider `CSc1cccc(NC(=O)CN2C(=O)COc3ccc(S(=O)(=O)N4CCOCC4)cc32)c1`, for which the inhibition is -0.09%.
The value for `CSc1ccc(S(=O)(=O)Nc2cccc(F)c2)cc1` was 11.1%; that for `CC(C)c1nc2sc3c(c2c(=O)n1N)CC(C)(C)OC3` was 2.68%.
Turning to `CCCOc1ccc(N2C(=O)CC(N(CCc3ccc(S(N)(=O)=O)cc3)C(C)=O)C2=O)cc1` (centres undefined), the inhibition is -1.23%.
On to `O=[N+]([O-])c1ccc(F)cc1Oc1nc(-c2cccnc2)nc2ccccc12`, for which the inhibition was -1.37%.
As to `Cc1ccccc1SCC(=O)OCC(=O)N1CC(=O)Nc2ccccc21`, the inhibition is 1.92%.
In the case of `CC(C)(C)C(=O)CSc1ccc(S(=O)(=O)N2CCCC2)cn1`, the inhibition was 4.63%.
`COC(=O)c1cc(CNC(=O)CC(C)c2ccccc2)ccc1OC` (centres undefined): the inhibition is 31.6% (active).
The value for `Cc1ccc(/C=N/NC(=O)CSc2nc3ccccc3o2)cc1` was 13.4%.
Regarding `CC[C@]1(O)CC2CN(CCc3c([nH]c4ccccc34)[C@@](C(=O)OC)(c3cc4c(cc3OC)N(C=O)[C@H]3[C@@](O)(C(=O)OC)[C@H](OC(C)=O)[C@]5(CC)C=CCN6CC[C@]43[C@@H]65)C2)C1` (some centres undefined), the inhibition is 8%.
As to `COC(=O)c1ccc(CNC(=O)C2CCC(=O)N(Cc3ccccn3)C2)cc1` (centres undefined), the inhibition is 0.64%.
Turning to `COc1cc2c(C(=O)N3CCN(C)CC3)c(CSc3ccccc3)n(C)c2cc1Br`, the inhibition is 0.62%.
The value for `CN1CCN(c2ccccc2NC(=O)COc2ccc(C3CCCCC3)cc2)CC1` was 2.44%; that for `CCCC(C(=O)n1nc(C)cc1C)C(NS(=O)(=O)c1ccc(C)cc1)c1ccccc1` (centres undefined) was 2.32%; that for `Cc1cc2nc3c(=O)n(Cc4ccccc4)c(=O)[nH]c3nc2cc1N` was 190% (active).
`CCOC(=O)c1cnc2nc(SCc3ccccc3Cl)[nH]n2c1=O`: the inhibition is -4.26%.
Regarding `COc1cc(C(=O)NCc2ccc3c(c2)cc(C)n3C)cc(OC)c1OC`, the inhibition is 34.8% (active).
For the compound `COc1cc(C(=O)NCc2cc3cc(Cl)ccc3n2C)cc(OC)c1OC`, the inhibition is -2.07%.
For the compound `O=C(O)c1cc(Cl)c(Cl)cc1C(=O)Nc1cccc2ncccc12`, the inhibition was 7.15%.
As for `CC(C)n1cnc2c(NCc3ccccc3)cc(OCC3CCN(C)CC3)cc21`, the inhibition was -21.3%.
Regarding `COc1ccc(CNC(=O)Cc2ccc(-c3ccccc3)cc2)cc1OC`, the inhibition is 11.5%.
In the case of `O=C(CN1CCN(Cc2ccc(F)cc2Cl)C1=O)NCc1cccs1`, the inhibition is 5.83%.
The value for `CCOc1ccc2nc(N3CCCN(C(=O)Nc4ccccc4C)CC3)c(C#N)cc2c1` was 42% (active); that for `CCOc1ccc(C(=O)NC2CCN(C(=O)Nc3ccccc3OC)CC2)cc1` was 0.46%; that for `Cc1cc(C)n(-c2nc(O)cc(=O)[nH]2)n1` was 4.97%.
For the compound `COCCn1c(SCC(=O)N2CCCCCC2)nc2c(c1=O)SCC2`, the inhibition is -2.72%.
With `COc1ccc(/C=C/C(=O)c2cc(Br)ccc(=O)c2O)cc1` the figure was -9.08%; with `O=C(COC(=O)c1ccc(F)cc1)Nc1ccc2c(c1)OCO2`, 0.03%.
Regarding `CC[C@]1(O)C[C@@H]2CN(CCc3c([nH]c4ccccc34)[C@@](C(=O)OC)(c3cc4c(cc3OC)N(C)[C@H]3[C@@](O)(C(=O)OC)[C@H](OC(C)=O)[C@]5(CC)C=CCN6CC[C@]43[C@@H]65)C2)C1`, the inhibition was 35.9% (active).
Consider `Cc1cccc(OCC(=O)NCC(=O)N/N=C/c2ccc(N(C)C)cc2)c1`, for which the inhibition was 1.86%.
As for `CCN1CCC2(CC1)N=C(c1ccc(F)cc1)C(=S)N2C(=O)c1ccc(C)cc1`, the inhibition was 7.8%.
Take `CCC(=NC1CC(C)(C)NC(C)(C)C1)C1=C(O)CC(C)(C)CC1=O`: the inhibition is 0.57%.
As to `CCOC(=O)c1c(N)nn(C(=O)c2ccccc2)c1-c1ccccc1`, the inhibition was 7.39%.
With `Cc1ccc(N(Cc2cc(=O)[nH]c3ccccc23)C(=O)CCl)cc1` the figure was 0.28%; with `O=C(COC(=O)Cn1cnc2ccccc21)Nc1cccc2c1C(=O)c1ccccc1C2=O`, 78.6% (active).
Take `Cc1ccc(S(=O)(=O)N2CCOCC2)cc1C(=O)OC1CCCCC1=O` (centres undefined): the inhibition is -3.51%.
Regarding `O=C1CCC(=O)N(c2ccccc2)N1`, the inhibition was 3.62%.
With `CCNS(=O)(=O)c1ccc(CCC(=O)N2CCN(c3cc(Cl)ccc3C)CC2)cc1`, the inhibition was 1.35%.
In the case of `CC1CCCCC1NC(=O)Cn1c(=O)cnc2ccccc21` (centres undefined), the inhibition was -4.13%.
Consider `COc1ccc(C)cc1NC(=S)Nc1ccccc1SC`, for which the inhibition was -6.51%.
In the case of `O=C(COC(=O)c1ccccc1C(=O)N1CCN(c2ccccc2)CC1)NCc1ccccc1`, the inhibition was 55.9% (active).
With `O=C(c1ccc(F)c(S(=O)(=O)N2CCOCC2)c1)N(CCc1ccccc1)Cc1ccccc1` the figure was 18.5%; with `COc1cccc(-c2nc(CS(=O)CC(=O)NCc3ccc(F)cc3)c(C)o2)c1` (centres undefined), -0.05%.
`CCN(C[C@H]1N[C@@](CC)(C(=O)OC)[C@H]2C(=O)N(C)C(=O)[C@@H]12)C(=O)Nc1ccc(F)cc1`: the inhibition was 1.26%.
The value for `O=C1N=C2SCCN2/C1=C\c1c(Cl)cccc1Cl` was 3.87%.
For `CCCCNc1c(-c2cccc(Sc3ccc(OC)cc3)c2)nc2ccccn12`, the inhibition was 2.4%.
With `Cc1ccc(S(=O)(=O)N2CCC3(CC2)OCCO3)c(C)c1` the figure was -2.29%; with `COc1cc(C(=O)N2C(=O)c3cccc(N)c3C2=O)cc(OC)c1OC`, 10.9%; with `OC1CN=C2Sc3ccccc3N2C1` (centres undefined), 12.5%.
The value for `N#C/C(=C(\O)C(F)(F)F)c1nnc2n1CCCCC2` was 51.1% (active).
As for `O=C1c2ccccc2C(=O)c2c1cccc2N1CCN(Cc2ccccc2)CC1`, the inhibition was 0.8%.
Consider `Cc1ccccc1Nc1nc(N)nc(CSc2ccccc2)n1`, for which the inhibition was 6.58%.
For the compound `Cc1nn(C(=O)c2ccoc2C)c(N)c1-c1ccccc1`, the inhibition was 126% (active).
For the compound `COc1ncnc2c1N=C1CC(C)(C)CC(N)=C1S2`, the inhibition is 112% (active).
For the compound `Oc1ccc2ccccc2c1N=Nc1nccs1`, the inhibition was 33.5% (active).
In the case of `CC1(OC(=O)C2CCCC2)C(=O)C=C2C=C(c3ccc(C#N)cc3)OC=C2C1=O` (centres undefined), the inhibition was 17.8%.
The value for `NS(=O)(=O)c1ccc(N=Nc2c(O)[nH]c3ccc(Br)cc23)cc1` was 15.6%.
Consider `CC(Sc1nnc(-c2cccs2)n1C1CC1)C(=O)NCC1CCCO1` (centres undefined), for which the inhibition is -1.09%.
As to `COC(=O)CN1C(=O)N/C(=C/c2ccc(OC)c(C)c2OC)C1=O`, the inhibition is 9.69%.
`COc1ccc(C2C=C(c3ccc(Br)cc3)Nc3nc(NS(C)(=O)=O)nn32)cc1` (centres undefined): the inhibition is 155% (active).
The value for `Cc1ccc(S(=O)(=O)Nc2nc(CN3CCOCC3)nc3sc(C)c(C)c23)cc1` was -15.1%; that for `O=C(CSc1ccc2nnc(-c3ccccc3)n2n1)N1CCCc2ccccc21` was -1.09%.
As to `CN1C(=O)c2cccc3c(N)ccc(c23)C1=O`, the inhibition is 198% (active).
With `CC/C(C)=N/Nc1nc2sc3c(c2c(=O)[nH]1)CC(C)(C)OC3` the figure was 62.3% (active); with `Cc1ccc(OCCNC(=O)CNC(=O)c2ccc(C)c(C)c2)cc1`, -0.98%; with `O=C(c1cc(=O)c2ccccc2o1)N1CCN(c2ccccc2)CC1`, -3.54%.
Regarding `Cc1ccc(O)c(NC(=O)c2cc(-c3ccco3)on2)c1`, the inhibition was 1.89%.
On to `CC(=O)Nc1ccccc1Sc1ccc2c3c(cccc13)C(=O)N(c1ccc(C)cc1)C2=O`, for which the inhibition is 0.24%.
For `COCCn1c(N)c(N(Cc2ccccc2)C(=O)C2CCCCC2)c(=O)[nH]c1=O`, the inhibition is 7.47%.
For `Cc1ccc(CNC(=O)C2CCCN2S(=O)(=O)c2ccc3c(c2)C(C)(C)C(=O)N3C)cc1` (centres undefined), the inhibition was -3.08%.
Turning to `O=C(COC(=O)CSc1ccccc1)Nc1ccc(F)cc1F`, the inhibition was -2.02%.
Regarding `CNC(=S)NNC(=O)c1oc2nc(-c3ccccc3)cc(-c3ccco3)c2c1N`, the inhibition was 38.9% (active).
As for `CCOC(=O)c1ccccc1CN1C(=O)c2ccccc2S1(=O)=O`, the inhibition is 1.98%.
With `O=S(=O)(NCCCCCCNS(=O)(=O)c1c(F)cccc1F)c1ccc2c(c1)OCCO2` the figure was -2.33%.
For `CCn1c(=S)[nH]c2sc3c(c2c1=O)CCCCC3`, the inhibition was -5.76%.
The value for `CCCn1c(O)c(CN2CCCC(C)C2)c(C)c(C#N)c1=O` (centres undefined) was 41.2% (active).
For `COc1cccc(NC(=O)NCCN2CCCCC2)c1`, the inhibition is 11.7%.
As to `COc1ccc2[nH]c(C)c(CCN(Cc3cccs3)C(=S)Nc3ccccc3OC)c2c1`, the inhibition was 50% (active).
With `COc1cccc2cc(C(C)N(CCCN3CCOCC3)C(=O)Nc3ccc(Cl)cc3)oc12` (centres undefined) the figure was 2.92%; with `CCOC(=O)c1cccc(NC(=O)CN2C(=O)C3CC=CCC3C2=O)c1` (centres undefined), 4.12%.
